The values that follow come from PubChem BioAssay.

Experiment [1] is described as follows: HepG2 liver cancer cell viability effects, profiling panel, resazurin fluorescence, 24 h, PK04 Diversity Set (AID 1172). Note: test concentration not given here. As to conditions: higher = more signal. A general note: Resazurin is reduced to fluorescent resorufin, in cell work by metabolically active cells.
Experiment [2] can be described thus: basal S. cerevisiae growth modulation, no modifier, primary screen, OD600, strain BY4716, 24 h, basal condition (AID 1173). As to conditions: OD600, 24 h, higher = more signal, called active from +8 up or from −8 down.
Experiment [3] is described as follows: MM1S myeloma cell viability, profiling panel, resazurin fluorescence, basal, 24 h, PK04 Diversity Set (AID 1174).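 Note: MM1S multiple myeloma cell line; test concentration not given here.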 As to conditions: higher = more signal, called active from +8 up or from −8 down.
Experiment [4] deals with Dihydroorotate dehydrogenase (quinone), mitochondrial (Plasmodium falciparum (isolate 3D7)) (UniProt Q08210). Kind of experiment: PfDHODH enzyme inhibitors, primary screen, biochemical, C-terminal His tag, absorbance 600 nm (AID 1175).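 Note: recombinant parasite enzyme with a five histidine tag at its C terminus; test concentration not given here.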 As to conditions: DCIP absorbance 600 nm, higher = more signal, called active from +8 up or from −8 down.
Chain of Dihydroorotate dehydrogenase (quinone), mitochondrial (Plasmodium falciparum (isolate 3D7)) (Q08210 whole entry, looked up): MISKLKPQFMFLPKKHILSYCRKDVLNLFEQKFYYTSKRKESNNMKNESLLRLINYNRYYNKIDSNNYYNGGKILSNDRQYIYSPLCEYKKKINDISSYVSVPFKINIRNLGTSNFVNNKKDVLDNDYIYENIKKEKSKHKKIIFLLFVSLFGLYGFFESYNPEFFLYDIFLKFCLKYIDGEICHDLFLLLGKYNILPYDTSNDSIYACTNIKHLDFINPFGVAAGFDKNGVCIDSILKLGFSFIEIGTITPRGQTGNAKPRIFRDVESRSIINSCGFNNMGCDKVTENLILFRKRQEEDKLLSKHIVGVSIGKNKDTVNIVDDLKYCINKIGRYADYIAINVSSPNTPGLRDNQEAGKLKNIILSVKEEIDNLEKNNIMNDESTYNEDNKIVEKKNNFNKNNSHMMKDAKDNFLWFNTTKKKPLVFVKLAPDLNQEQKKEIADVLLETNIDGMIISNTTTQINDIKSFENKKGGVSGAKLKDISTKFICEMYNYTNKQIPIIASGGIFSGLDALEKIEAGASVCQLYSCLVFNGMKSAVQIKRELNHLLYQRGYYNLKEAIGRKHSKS
Experiment [5] can be described thus: P. aeruginosa biofilm formation inhibitors, primary screen, strain PAO1, LB-PBS medium, absorbance 600 nm (AID 1176). Note: test concentration not given here. As to conditions: P. aeruginosa PAO1 growth/biofilm, A600, 12 h; higher = more signal.
The nature of experiment [6]: S. cerevisiae RM11-1a growth modifiers, primary screen, strain RM11-1a, OD600, basal, 24 h (AID 1177).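 Note: cultures grown under basal conditions with no added stressor; test concentration not given here.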 As to conditions: OD600, 24 h, higher = more signal, called active from +8 up or from −8 down.
The nature of experiment [7]: E. coli acrAB mutant growth effects, primary screen, E. coli filamentation inducers, strain DRC39, OD650, 24 h (AID 1178).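 Note: growth measured as culture turbidity by optical density at 650 nm; test concentration not given here.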 The following applies: higher = more signal, called active from +8 up or from −8 down.
Experiment [8] in a line: E. coli acrAB mutant growth effects, primary screen, E. coli filamentation inducers, strain DRC39, OD650, 48 h (AID 1179).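 Note: screen aims at cell division blockers that make cells filament.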 The following applies: E. coli DRC39 delta-acrAB growth, higher = more signal, called active from +8 up or from −8 down.
Experiment [9] in a line: RPMI8226 myeloma cell viability, profiling panel, resazurin fluorescence, basal, 24 h, PK04 Diversity Set (AID 1180).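 Note: RPMI8826 multiple myeloma cell line at 5000 cells per well; test concentration not given here.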 As to conditions: higher = more signal.
The target in experiment [10] is E3 ubiquitin-protein ligase XIAP (Homo sapiens) (UniProt P98170). Briefly: XIAP binders, primary screen, biophysical, small-molecule microarray, fluorescence 635 nm (AID 1181).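 Note: score merges 667 nm emission and signal to noise over triplicate slides.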 The following applies: small-molecule microarray binding, higher = more signal.
Chain of E3 ubiquitin-protein ligase XIAP (Homo sapiens) (P98170 whole entry, looked up): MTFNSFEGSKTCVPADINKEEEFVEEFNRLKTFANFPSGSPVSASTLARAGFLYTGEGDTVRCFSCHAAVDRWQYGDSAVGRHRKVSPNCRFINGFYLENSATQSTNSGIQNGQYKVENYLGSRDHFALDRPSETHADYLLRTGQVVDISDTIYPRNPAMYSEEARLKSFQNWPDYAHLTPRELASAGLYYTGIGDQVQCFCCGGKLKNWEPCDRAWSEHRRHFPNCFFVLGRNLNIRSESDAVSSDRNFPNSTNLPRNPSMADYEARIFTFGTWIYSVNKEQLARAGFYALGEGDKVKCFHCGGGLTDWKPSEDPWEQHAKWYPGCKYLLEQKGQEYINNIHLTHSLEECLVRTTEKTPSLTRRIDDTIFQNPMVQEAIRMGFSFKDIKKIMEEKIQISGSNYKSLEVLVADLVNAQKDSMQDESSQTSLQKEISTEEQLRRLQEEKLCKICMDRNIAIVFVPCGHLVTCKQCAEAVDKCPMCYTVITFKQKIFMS

Calls of active or inactive are those of the source. Unless noted, the rule behind the calls is not given here.

Turning to `CC(C)C(CO)N1C(=O)[C@@H]2[C@H]3C(=O)OCC=C[C@H]3OC23C=CCN(CCN2CCOCC2)C(=O)[C@@H]13` (stereo not given in full), the z-score is -0.173 in experiment [1]; 0.306 (inactive) in experiment [2]; -0.505 (inactive) in experiment [3]; -0.814 (inactive) in [5]; 1.21 (inactive) in experiment [6]; -0.934 (inactive) in [7]. Besides, the z-score in experiment [8] was -1.06 (inactive); in experiment [9], -0.371. For the same molecule, the composite z-score is 0.395 (inactive) in experiment [4] and -0.518 in [10].

Regarding `NC(=O)[C@@H]1[C@H]2C(=O)O[C@H](c3ccccc3)[C@H](c3ccccc3)N2[C@H](c2ccccc2OCCO)[C@@]12C(=O)Nc1ccc(C#CCCO)cc12`, the z-score was 1.06 in experiment [1]; -1.45 (inactive) in [2]; -0.476 (inactive) in [3]; -0.104 (inactive) in [5]; 0.895 (inactive) in experiment [6]; 0.386 (inactive) in experiment [7]. The z-score in [8] is -0.318 (inactive); in experiment [9] it was -1.29. Also, the results for the composite z-score in experiment [4] and in [10] were -0.58 (inactive) and -0.0048, respectively.

With `O=C1NC(=O)C2C1C=CC(C(O)CCc1ccccc1)N2Nc1ccccn1` (stereo not given), the z-score in [1] was -0.875; in [2], 0.725 (inactive); in [3], -0.871 (inactive); in experiment [5], 1.65 (inactive); in experiment [6], -1.07 (inactive); in experiment [7] it was 0.696 (inactive). In addition, the z-score was 1.07 (inactive) in experiment [8] and -0.717 in [9]. The composite z-score in experiment [4] is -0.505 (inactive); in [10] it was 0.107.

Turning to `COCCCNC(=O)[C@@]1(Cc2ccccc2CN=[N+]=[N-])N=C(c2ccc(OCCCO)cc2)O[C@H]1c1ccccc1N=[N+]=[N-]`, the z-score was -0.208 in experiment [1]; -0.255 (inactive) in experiment [2]; -1.18 (inactive) in experiment [3]; 0.413 (inactive) in experiment [5]; 0.587 (inactive) in experiment [6]; 1.86 (inactive) in experiment [7]. Also, the z-score in [8] is 1.08 (inactive); in experiment [9], -2.65. In addition, the figures for the composite z-score in [4] and in experiment [10] were 1.13 (inactive) and -0.0592, respectively.

On to `OCCCC1=CC(c2cccs2)N(Cc2cccc(OC(F)(F)F)c2)CC1` (stereo not given), for which the z-score in experiment [1] was -0.505; in experiment [2], -4.17 (inactive); in experiment [3], -0.656 (inactive); in experiment [5] it was -0.341 (inactive); in experiment [6] it was -0.54 (inactive); in experiment [7], 0.0886 (inactive). The z-score was -0.573 (inactive) in experiment [8] and -0.175 in experiment [9]. For the same molecule, the composite z-score was -1.3 (inactive) in [4] and 0.282 in [10].

On to `CN1C(=O)C2C=CC(C(O)c3ccc(F)cc3)N(N3CCCCC3)C2C1=O` (stereo not given), for which the z-score in [1] is -1.49; in experiment [2], 1.62 (inactive); in [3], -1.78 (inactive); in [5], 1.41 (inactive); in [6], 1.42 (inactive); in [7] it was -1.02 (inactive). The results for the z-score in experiment [8] and in experiment [9] were -0.837 (inactive) and -1.79, respectively. Also, the composite z-score in [4] was -0.555 (inactive); in experiment [10], -0.0727.

Take `O=C1O[C@H](c2ccccc2)[C@H](c2ccccc2)N2[C@H]1[C@@H](C(=O)NC[C@H](O)c1ccccc1)[C@]1(C(=O)Nc3ccccc31)[C@H]2c1ccccc1OCCO`: the z-score in experiment [1] is -2.69; in [2], -0.251 (inactive); in experiment [3], -9.21 (active); in [5] it was 3.02 (inactive); in [6] it was 1.75 (inactive); in experiment [7] it was 0.346 (inactive). For the same molecule, the results for the z-score in [8] and in experiment [9] were 0.784 (inactive) and -7.33, respectively. Also, the composite z-score in experiment [4] is -0.719 (inactive); in experiment [10] it was 0.189.

Take `C[N+](C)(C)CCCCCCNC(=O)[C@@H]1C[C@@H]2C(=O)NCC(=O)N2[C@@H]1c1ccc(O)cc1`: the z-score in experiment [1] is 0.811; in experiment [2], 0.0566 (inactive); in experiment [3] it was 0.562 (inactive); in experiment [5], -0.447 (inactive); in experiment [6], 0.311 (inactive); in experiment [7], 0.182 (inactive). For the same molecule, the z-score in [8] was 0.128 (inactive); in experiment [9] it was 0.203. In addition, the composite z-score in [4] was -1.45 (inactive); in [10], -0.128.

On to `[N-]=[N+]=NCc1ccccc1[C@H]1OC(c2ccc(OCCCO)cc2)=N[C@@]1(Cc1ccccc1N=[N+]=[N-])C(=O)NCCN1CCOCC1`, for which the z-score in experiment [1] was -0.634; in experiment [2], -1.11 (inactive); in experiment [3], -1.22 (inactive); in [5], 0.591 (inactive); in [6], 1.41 (inactive); in experiment [7], -0.0057 (inactive). Further, the z-score in experiment [8] is -0.357 (inactive); in experiment [9] it was -1.17. Also, the results for the composite z-score in experiment [4] and in experiment [10] were 1.15 (inactive) and -0.0414, respectively.

On to `C#CCNS(=O)(=O)N(C)C`, for which the z-score in [1] is 0.175; in experiment [2] it was -0.61 (inactive); in [3] it was -0.207 (inactive); in [5], -0.218 (inactive); in experiment [6], 0.648 (inactive); in experiment [7] it was -0.263 (inactive). For the same molecule, the z-score in experiment [8] is 0.56 (inactive); in experiment [9], 0.544. Besides, the composite z-score in experiment [4] is 0.196 (inactive); in experiment [10], -0.05.

With `CC(C)(C)OC(=O)CC[C@]1(C(=O)O)COC(c2ccc(OCCCO)cc2)=N1`, the z-score was 0.265 in [1]; 0.167 (inactive) in experiment [2]; -0.249 (inactive) in experiment [3]; -0.596 (inactive) in experiment [5]; 0.433 (inactive) in experiment [6]; -0.341 (inactive) in experiment [7]. In addition, the z-score in experiment [8] is -0.447 (inactive); in [9], -0.0624. Further, the composite z-score is -0.055 (inactive) in experiment [4] and -0.118 in experiment [10].

As to `C=CC[C@]1(C(=O)NCC(O)CO)N=C(c2ccc(OCCCO)cc2)O[C@H]1c1ccccc1N=[N+]=[N-]` (stereo not given in full), the z-score is 0.662 in experiment [1]; -0.746 (inactive) in experiment [2]; -0.302 (inactive) in [3]; 0.755 (inactive) in [5]; 0.329 (inactive) in [6]; 0.769 (inactive) in experiment [7]. Moreover, the z-score was -0.579 (inactive) in experiment [8] and 0.245 in experiment [9]. Further, the composite z-score is 1.13 (inactive) in experiment [4] and -0.106 in experiment [10].
